Results with a measured potency or affinity are listed apart. Inconclusive results are not listed. Activity calls are given as the source filed them.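 Rule for the calls: active = samples whose fitted half-maximal inhibition concentration is no more than ten times the top valid dose tested; inconclusive = flat response between -70 and -30, or invalid curve fit; inactive = flat within 30 of zero, potency above limit, or signal rising.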

The target of the assay is Trypsin (Sus scrofa) (UniProt P00761). Nature of the assay: trypsin protease activity blockade – biochemical, quenched peptide fluorescence, cherry-pick, selectivity assay for Rce1 protease inhibitor project, dose response (AID 488789).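 Note: more negative means stronger trypsin inhibition.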 The conditions noted are these: porcine trypsin, quenched peptide cleavage fluorescence; series mostly up to 10 µM.
Sequence of Trypsin (Sus scrofa) (P00761 whole entry, looked up): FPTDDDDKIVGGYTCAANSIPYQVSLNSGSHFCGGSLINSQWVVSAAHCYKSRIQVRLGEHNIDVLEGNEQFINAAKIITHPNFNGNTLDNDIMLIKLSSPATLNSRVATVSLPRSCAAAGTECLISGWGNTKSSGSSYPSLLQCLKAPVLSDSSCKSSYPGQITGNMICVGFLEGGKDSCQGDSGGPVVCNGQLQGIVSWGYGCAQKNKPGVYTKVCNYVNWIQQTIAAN
`CC(C)N1CCN(S(=O)(=O)c2ccc3ccccc3c2)CC1`: the compound was called inactive.
For the compound `CCn1cc(/C=C(\NC(=O)c2ccccc2F)C(=O)N2CCOCC2)c2ccccc21`, the compound was classed as inactive.
For `CC(C)c1c(C(=O)N/N=C/c2c[nH]c3ccccc23)nnn1-c1nonc1N`, the outcome was inactive.
Consider `CCN(CC)CCN(C(=O)c1ccc2ccccc2c1)c1nc2ccc(F)cc2s1`, for which the compound was called inactive.
As to `CCn1cc(/C=C(\NC(=O)c2ccccc2F)C(=O)N2CCCC2)c2ccccc21`, the compound was classed as inactive.
To `Cc1cccc2sc(N(CCN(C)C)C(=O)c3ccc4ccccc4c3)nc12` belongs “inactive”.
With `CN1C(=O)/C(=C/c2cccc(Cl)c2)Sc2ccc(C(=O)N3CCOCC3)cc21` the entry was “inactive”; with `Cc1cc(N2CCN(C(c3ccccc3)c3ccccc3)CC2)n2ncnc2n1`, “inactive”; with `Cc1cccc(NC(=O)c2cc(S(=O)(=O)N3CCCCC3)c[nH]2)c1C`, “inactive”.
For the compound `COc1ccc(-n2c(SCc3ccc([N+](=O)[O-])cc3)nnc2-c2ccc(C)cc2)cc1`, the outcome was inactive.
Take `O=C(C(Cc1ccccc1)N1C(=O)c2ccccc2C1=O)N1c2ccccc2CCc2ccccc21` (configuration not stated): the outcome was inactive.
On to `COc1ccccc1CC(=O)Nc1ccc2c(C)cc(=O)oc2c1`, for which the result was inactive.
To `Cc1ccc(-c2csc(N3CCN(c4cc5c(cc4Cl)nc(-c4ccncc4)n5CCOCCO)CC3)n2)cc1` belongs “inactive”.
With `CCn1cc(/C=C(\NC(=O)c2ccccc2Cl)C(=O)N2CCOCC2)c2ccccc21`, the compound was classed as inactive.
To `CC(C)CNC(=O)Nc1ccc(F)c(Cl)c1` belongs “inactive”; to `OC(CNCCC1C=Nc2ccccc21)Cn1c2ccc(Cl)cc2c2cc(Cl)ccc21` (configuration not stated), “inactive”.
As to `Cc1cc2cc(C#N)c(NCCNC(=S)NCCCN3CCOCC3)nc2cc1C`, the outcome was inactive.
Take `CN1CCN(C(=O)c2ccc(-c3cccs3)s2)CC1`: the outcome was inactive.
As to `CCn1nc(C)cc1C(=O)NC1CC(C)(C)Cc2c1cnn2-c1cccc(F)c1` (configuration not stated), the call was inactive.
Take `Cc1cccc(-c2nnc(SCc3ccc(C#N)cc3)n2Cc2ccco2)c1`: the outcome was inactive.
With `Cc1ccc(/C=N/NC(=O)c2nnn(-c3nonc3N)c2C(C)C)o1`, the compound was called inactive.
With `CCCCN(CC)CCNC(=O)c1cc2c(-c3ccc(Cl)cc3)nn(C)c2s1`, the result was inactive.
To `O=C(Nc1cccc2ncccc12)c1cccnc1` belongs “inactive”; to `CC(=O)c1c(O)cc(O)c(C(C)=O)c1O`, “inactive”; to `CN(C(=O)COC(=O)c1cc([N+](=O)[O-])ccc1Sc1ccccc1)C1CCS(=O)(=O)C1` (configuration not stated), “inactive”.
Regarding `CN(C(=O)COC(=O)c1cn(-c2ccccc2)nc1-c1ccccc1)C1CCS(=O)(=O)C1` (configuration not stated), the result was inactive.
`CCNC(=S)NNC(=O)CCn1cc(C)cn1`: the compound was classed as inactive.
To `COc1cccc(-c2c(C(=O)N/N=C/c3sccc3C)nnn2-c2nonc2N)c1` belongs “inactive”.
For `NC(=O)[C@H]1CC2(CC(c3cccc(NC(=O)COc4ccc(Cl)cc4)c3)=NO2)CN1C(=O)C(c1ccccc1)c1ccccc1` (some centres not stated), the call was inactive.
As for `Cc1ccc(-c2nc(Nc3ccc(N4CCOCC4)cc3)c3ccccc3n2)cc1`, the result was inactive.
`CCSc1nc2c(c(=O)[nH]1)C(c1ccccn1)C1=C(CC(C)(C)CC1=O)N2` (configuration not stated): the result was inactive.
In the case of `Cc1cc(C)n(-c2nc3ccccc3c(=O)n2OCC(=O)N(C)C)n1`, the outcome was inactive.
To `CCOC(=O)C[C@H]1c2ccccc2S(=O)(=O)N1Cc1cc(OC)c(OC)c(OC)c1` belongs “inactive”; to `COc1ccc(CCN(C)C(=O)c2ccc(S(=O)(=O)Nc3ccccc3C)cc2)cc1OC`, “inactive”.
Consider `COc1ccc(C2/C=C\CN(C(=O)c3ccc(C)cc3)[C@H](Cc3ccccc3)C(=O)N2Cc2ccc(F)cc2)cc1` (some centres not stated), for which the compound was classed as inactive.
Consider `CCCNC(=O)c1c(N)n(-c2ccc(S(N)(=O)=O)cc2)c2nc3ccccc3nc12`, for which the compound was called inactive.
As for `C#CCNC(=O)C1=C[C@@H](C2CCCCC2)C[C@@H](OCc2ccc(CO)cc2)O1`, the compound was called inactive.

The record behind these values is PubChem BioAssay AID488789 (Broad Institute, 2010).
